Results on 35 compounds are retold here after PubChem BioAssay (NCATS).

Records with an inconclusive call do not appear. The source made the active and inactive calls. Calls come from the whole dose curve; as a rule, active = well fitted cell-killing curve with a large enough effect; inconclusive = small, poorly fitted or top-dose-only effect; inactive = flat fitted curve, though single readings scatter.
Potency is the fitted concentration of half-maximal effect.

The first experiment is described as follows: qHTS of pediatric cancer cell lines to identify multiple opportunities for drug repurposing: Primary screen for TC32 cells (AID 1347089). For activity change, negative = cytotoxic: % is set by controls: 0 for no effect and ±100 for the full control effect. Note: nearly all actives have a fitted effect of over 60% in size. The note with it: TC32 Ewing sarcoma viability, CellTiter-Glo luminescence, 48 h; series mostly up to 45.8 µM; activity change, negative = cytotoxic: at the top concentration. Put shortly: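 Luminescent ATP read-out (CellTiter-Glo) of metabolically active TC32 cells after 48 h exposure. Concentration-response curves came from 11-point (MIPE, 0.78 nM–46 µM) or 8-point (NPC, 0.59 nM–46 µM) primary titrations; follow-up used 11 points.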
A general note: Quantitative high-throughput screening tests each substance at several concentrations.
`COC(=O)Nc1nc2ccc(C(=O)c3ccc(F)cc3)cc2[nH]1`: the “activity change, negative = cytotoxic” value is -4.42% (inactive).
Still for that read-out and setting: for `Cc1ccc(CN2CCNCC2)cc1NC(=O)CNc1ccc(F)c(F)c1` the value was 4.75% (inactive); for `O=C(O)[C@H](Cc1c[nH]c2ccccc12)N1C(=O)c2ccccc2C1=O`, 8.24% [at 92.2 µM] (inactive).
Still for that read-out and setting: for `CS(=O)(=O)c1ccc(-c2cnc(N)c(C(=O)Nc3ccccc3)n2)cc1` the value was -22.6% (inactive).
For the compound `Cc1nc(N)ncc1-c1nc(N2CCOCC2)c2sc(C(C)(C)O)cc2n1`, the Potency was 2.34 µM (active).
Still for that read-out and setting: then `CC[C@@]1(O)C(=O)OCc2c1cc1n(c2=O)Cc2cc3cc(O)ccc3nc2-1`, with 0.0415 µM (active); and `COc1ccc2c(c1)CC[C@@H](CN(C)CC(=O)O)[C@H]2c1ccccc1`, with 3.7 µM (active).
Regarding `C=CC(=O)N1CCC[C@@H](n2nc(-c3ccc(Oc4ccccc4)cc3)c3c(N)ncnc32)C1`, the “activity change, negative = cytotoxic” value was 12.4% (inactive).
On the same count and under the same terms, for `CC(C)c1ccccc1Cc1cc(C(=O)Nc2ccc(S(=O)(=O)c3ccccc3C(C)(C)C)cc2)c(O)c(O)c1O` the value was -2.26% (inactive).
As to `Cc1cc(Nc2cc(N3CCN(C)CC3)nc(C=Cc3ccccc3)n2)n[nH]1`, the Potency is 6.02 µM (active).
Same read-out and setting: for `Cc1nc(Nc2n[nH]c3c2CN(C(=O)N[C@H](CN(C)C)c2ccccc2)C3(C)C)c2sccc2n1` the value was 0.739 µM (active).
Take `Cc1cnc(-c2cnc(NCCNc3ccc(C#N)cn3)nc2-c2ccc(Cl)cc2Cl)[nH]1`: the “activity change, negative = cytotoxic” value is 5.25% (inactive).
In the case of `CC=C1NC(=O)[C@H]2CSSCCC=C[C@H](CC(=O)N[C@H](C(C)C)C(=O)N2)OC(=O)[C@H](C(C)C)NC1=O`, the Potency was 0.0587 µM (active).
On to `Cn1c(CNc2ccc(C(=N)N)cc2)nc2cc(C(=O)N(CCC(=O)O)c3ccccn3)ccc21`, for which the “activity change, negative = cytotoxic” value is 3.29% [at 16 µM] (inactive).
On to `Cc1ccc(C(=O)Nc2cccc(C(F)(F)F)c2)cc1-c1ccc2nc(NCCN3CCOCC3)ncc2c1`, for which the Potency is 18.6 µM (active).
Same read-out and setting: for `NC(=O)c1cccc2cn(-c3ccc([C@@H]4CCCNC4)cc3)nc12` the value was 20.8 µM (active).
The same measure, in the same setting: then `Nc1nc(Nc2ccc(S(N)(=O)=O)cc2)nn1C(=O)c1c(F)cccc1F`, with 14.7 µM (active).
For `COc1cc2c(NC3CCN(C(C)C)CC3)nc(C3CCCCC3)nc2cc1OCCCN1CCCC1`, the “activity change, negative = cytotoxic” value is 2.35% (inactive).
The same measure, in the same setting: for `COc1c(N2C[C@@H]3CCCN[C@H]3C2)c(F)cc2c(=O)c(C(=O)O)cn(C3CC3)c12` the value was 12.9% (inactive).
Consider `COc1ccc(-c2cc3c(C)nc(N)nc3n(C3CCC(OCCO)CC3)c2=O)cn1` (centres undefined), for which the Potency is 0.186 µM (active).
`O=C(O)CO.[NH2-].[NH2-].[Pt+2]`: the “activity change, negative = cytotoxic” value was 18% (inactive).
As for `CN1CCN(Cc2ccc(NC(=O)Nc3ccc(Oc4cc(NC(=O)C5CC5)ncn4)cc3)cc2C(F)(F)F)CC1`, the Potency is 0.294 µM (active).
As for `COc1ccc(C(=O)CC2(O)C(=O)Nc3c(Cl)ccc(Cl)c32)cc1` (centres undefined), the Potency was 7.39 µM (active).
For the compound `CC(C)(O)CCc1ccc(OCc2cc(-c3cccc(OC(F)F)c3)c3ncccc3c2)cc1`, the “activity change, negative = cytotoxic” value is 13.8% (inactive).

A further experiment in a line: qHTS of pediatric cancer cell lines to identify multiple opportunities for drug repurposing: Primary screen for DAOY cells (AID 1347090).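 For activity change, negative = cytotoxic: plate controls were DMSO for no effect and bortezomib for full effect.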 Note: nearly all actives have a fitted effect of over 55% in size. The note with it: DAOY medulloblastoma viability, CellTiter-Glo luminescence, 48 h; series mostly up to 46 µM; activity change, negative = cytotoxic: at the top concentration. Put shortly:
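Eight- or eleven-point concentration series, 48 h treatment at 37 degrees C in growth media; readout CellTiter-Glo luminescence. Potency and efficacy were taken from the concentration-response curves.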
With `OCCCNc1cc(-c2ccnc(Nc3cccc(Cl)c3)n2)ccn1`, the Potency is 0.187 µM (active).
On the same count and under the same terms, for `CNC(=O)c1c(F)cccc1Nc1nc(Nc2cc3c(cc2OC)CCN3C(=O)CN(C)C)nc2[nH]ccc12` the value was 0.118 µM (active); for `Cc1c(CN2CCN(S(C)(=O)=O)CC2)sc2c(N3CCOCC3)nc(-c3cnc(N)nc3)nc12`, 0.118 µM (active).
The same measure, in the same setting: then `C=C1C(=CC=C2CCCC3(C)[C@@H]([C@H](C)C=CC=CC(O)(CC)CC)CC[C@@H]23)C[C@@H](O)C[C@@H]1O` (some centres undefined), with 23.5 µM (active).
Take `COc1ccc2c(OCc3nnc4ccc(-c5ccccc5)nn34)ccnc2c1`: the “activity change, negative = cytotoxic” value was -3.75% (inactive).
Consider `COc1cc(C)c(Sc2cnc(NC(=O)c3ccc(CNC(C)C(C)C)cc3)s2)cc1C(=O)N1CCN(C(C)=O)CC1` (centres undefined), for which the Potency is 14.8 µM (active).
The same measure, in the same setting: for `CC[C@@H]1C(=O)N(C)c2cnc(Nc3ccc(C(=O)NC4CCC(N5CCN(CC6CC6)CC5)CC4)cc3OC)nc2N1C(C)C` (some centres undefined) the value was 0.0743 µM (active); for `COc1cc2c(Oc3ccc(-c4cnc(Nc5ccc(F)cc5)n(C)c4=O)cc3F)ccnc2cc1OCCCN1CCOCC1`, 18.7 µM (active).
`CCCNC(=O)Nc1ccc(Oc2ncnc3cc(OC)c(OC)cc23)cc1Cl`: the “activity change, negative = cytotoxic” value was -16.9% (inactive).
On to `CCC1=C[C@@H]2CN(C1)Cc1c([nH]c3ccccc13)[C@@](C(=O)OC)(c1cc3c(cc1OC)N(C)[C@@H]1[C@@](O)(C(=O)OC)[C@H](OC(C)=O)[C@]4(CC)C=CCN5CC[C@]31[C@@H]54)C2`, for which the Potency is 0.187 µM (active).
On to `Cc1cn(-c2cc(NC(=O)c3ccc(C)c(Nc4nccc(-c5cccnc5)n4)c3)cc(C(F)(F)F)c2)cn1`, for which the “activity change, negative = cytotoxic” value was 6.86% (inactive).
Take `COC(=O)Nc1nc2ccc(C(=O)c3ccc(F)cc3)cc2[nH]1`: the Potency was 0.743 µM (active).
As to `Cc1ccc(CN2CCNCC2)cc1NC(=O)CNc1ccc(F)c(F)c1`, the “activity change, negative = cytotoxic” value was 3.6% (inactive).
Same read-out and setting: then `O=C(O)[C@H](Cc1c[nH]c2ccccc12)N1C(=O)c2ccccc2C1=O`, with -0.562% [at 92.7 µM] (inactive); and `CS(=O)(=O)c1ccc(-c2cnc(N)c(C(=O)Nc3ccccc3)n2)cc1`, with -21.3% (inactive).
`Cc1nc(N)ncc1-c1nc(N2CCOCC2)c2sc(C(C)(C)O)cc2n1`: the Potency is 0.935 µM (active).
Same read-out and setting: then `CC[C@@]1(O)C(=O)OCc2c1cc1n(c2=O)Cc2cc3cc(O)ccc3nc2-1`, with 0.118 µM (active); and `COc1ccc2c(c1)CC[C@@H](CN(C)CC(=O)O)[C@H]2c1ccccc1`, with 2.96 µM (active).
Same read-out and setting: for `C=CC(=O)N1CCC[C@@H](n2nc(-c3ccc(Oc4ccccc4)cc3)c3c(N)ncnc32)C1` the value was 23.5 µM (active).
Still for that read-out and setting: for `CC(C)c1ccccc1Cc1cc(C(=O)Nc2ccc(S(=O)(=O)c3ccccc3C(C)(C)C)cc2)c(O)c(O)c1O` the value was 29.6 µM (active); for `Cc1cc(Nc2cc(N3CCN(C)CC3)nc(C=Cc3ccccc3)n2)n[nH]1`, 42.9 µM (active); for `Cc1nc(Nc2n[nH]c3c2CN(C(=O)N[C@H](CN(C)C)c2ccccc2)C3(C)C)c2sccc2n1`, 11.8 µM (active).
As to `Cc1cnc(-c2cnc(NCCNc3ccc(C#N)cn3)nc2-c2ccc(Cl)cc2Cl)[nH]1`, the Potency was 14.8 µM (active).
As to `CC=C1NC(=O)[C@H]2CSSCCC=C[C@H](CC(=O)N[C@H](C(C)C)C(=O)N2)OC(=O)[C@H](C(C)C)NC1=O`, the Potency was 0.0296 µM (active).
For the compound `Cn1c(CNc2ccc(C(=N)N)cc2)nc2cc(C(=O)N(CCC(=O)O)c3ccccn3)ccc21`, the “activity change, negative = cytotoxic” value was 2.63% [at 16.1 µM] (inactive).
In the case of `Cc1ccc(C(=O)Nc2cccc(C(F)(F)F)c2)cc1-c1ccc2nc(NCCN3CCOCC3)ncc2c1`, the Potency is 14.8 µM (active).
`NC(=O)c1cccc2cn(-c3ccc([C@@H]4CCCNC4)cc3)nc12`: the “activity change, negative = cytotoxic” value was -22% (inactive).
For the compound `Nc1nc(Nc2ccc(S(N)(=O)=O)cc2)nn1C(=O)c1c(F)cccc1F`, the Potency was 11.8 µM (active).
Still for that read-out and setting: then `COc1cc2c(NC3CCN(C(C)C)CC3)nc(C3CCCCC3)nc2cc1OCCCN1CCCC1`, with 18.7 µM (active).
In the case of `COc1c(N2C[C@@H]3CCCN[C@H]3C2)c(F)cc2c(=O)c(C(=O)O)cn(C3CC3)c12`, the “activity change, negative = cytotoxic” value was 14.8% (inactive).
Regarding `COc1ccc(-c2cc3c(C)nc(N)nc3n(C3CCC(OCCO)CC3)c2=O)cn1` (centres undefined), the Potency is 0.118 µM (active).
In the case of `O=C(O)CO.[NH2-].[NH2-].[Pt+2]`, the “activity change, negative = cytotoxic” value was 0.117% (inactive).
With `CN1CCN(Cc2ccc(NC(=O)Nc3ccc(Oc4cc(NC(=O)C5CC5)ncn4)cc3)cc2C(F)(F)F)CC1`, the Potency is 0.59 µM (active).
Same read-out and setting: for `COc1ccc(C(=O)CC2(O)C(=O)Nc3c(Cl)ccc(Cl)c32)cc1` (centres undefined) the value was 3.72 µM (active).
Regarding `CC(C)(O)CCc1ccc(OCc2cc(-c3cccc(OC(F)F)c3)c3ncccc3c2)cc1`, the “activity change, negative = cytotoxic” value is -10.5% (inactive).
